Among the data in PubChem BioAssay AID720711 (National Center for Advancing Translational Sciences (NCATS), 2013) are Potency and activation values, retold here.

Screen size: about 360,000 compounds; about 290 (0.081%) were called active. A call without a number means that no potency is given here. The full list was thinned out, with actives kept by preference. Unmarked numbers belong to inactive results. Calls come from the whole dose curve; as a rule, active = well fitted activation curve with a large enough effect; inconclusive = small, poorly fitted or top-dose-only effect; inactive = no such curve, though single readings can be large or run the other way.
Potency is the fitted concentration of half-maximal effect.

Chain of Rap guanine nucleotide exchange factor 4 (Homo sapiens) (Q8WZA2 whole entry, looked up): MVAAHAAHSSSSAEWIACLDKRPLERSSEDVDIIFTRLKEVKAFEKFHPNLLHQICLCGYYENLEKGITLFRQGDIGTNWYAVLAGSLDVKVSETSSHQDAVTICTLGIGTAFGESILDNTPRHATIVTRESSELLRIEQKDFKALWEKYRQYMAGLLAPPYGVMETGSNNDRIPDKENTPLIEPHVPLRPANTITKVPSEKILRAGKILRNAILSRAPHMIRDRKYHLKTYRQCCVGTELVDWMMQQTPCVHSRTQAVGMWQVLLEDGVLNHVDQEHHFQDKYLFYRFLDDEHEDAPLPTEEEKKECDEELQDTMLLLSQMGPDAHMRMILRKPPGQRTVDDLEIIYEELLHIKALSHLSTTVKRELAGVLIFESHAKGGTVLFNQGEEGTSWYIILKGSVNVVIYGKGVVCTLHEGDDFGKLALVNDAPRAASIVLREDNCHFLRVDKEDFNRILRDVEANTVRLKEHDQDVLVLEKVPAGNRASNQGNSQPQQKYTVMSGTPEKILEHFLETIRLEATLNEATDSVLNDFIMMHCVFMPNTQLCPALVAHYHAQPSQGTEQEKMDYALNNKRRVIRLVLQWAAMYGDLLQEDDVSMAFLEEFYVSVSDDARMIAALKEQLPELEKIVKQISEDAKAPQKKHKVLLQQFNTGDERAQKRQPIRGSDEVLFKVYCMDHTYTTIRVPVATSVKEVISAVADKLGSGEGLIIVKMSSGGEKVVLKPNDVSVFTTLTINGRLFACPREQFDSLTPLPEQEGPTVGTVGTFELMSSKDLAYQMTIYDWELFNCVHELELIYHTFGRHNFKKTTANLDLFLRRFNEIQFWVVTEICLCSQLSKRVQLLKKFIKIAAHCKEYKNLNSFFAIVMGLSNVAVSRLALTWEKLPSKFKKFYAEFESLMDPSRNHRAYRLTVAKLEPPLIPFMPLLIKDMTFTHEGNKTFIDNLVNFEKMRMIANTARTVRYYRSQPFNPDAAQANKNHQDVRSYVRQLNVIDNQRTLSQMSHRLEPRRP

The test has as its target Rap guanine nucleotide exchange factor 4 (Homo sapiens) (UniProt Q8WZA2). Put plainly: qHTS for Agonist of cAMP-regulated guanine nucleotide exchange factor 4 (EPAC2): primary screen. Note: nearly all actives have a fitted effect of over 50% in size. The note with it: biochemical qHTS; Potency: EPAC2 activation; series mostly up to 154 µM. The source says:
In multi-cellular eukaryotic organisms, the effects of cAMP are transduced by two ubiquitously-expressed intracellular cAMP receptors, the classic protein kinase A/cAMP-dependent protein kinase (PKA/cAPK) and the more recently discovered exchange protein directly activated by cAMP/cAMP-regulated guanine nucleotide exchange factor (EPAC/cAMP-GEF). Both PKA and EPAC are ubiquitously expressed in all tissues, and an increase in intracellular cAMP levels will lead to the activation of both PKA and EPAC. Therefore, careful dissections of the individual role and relative contribution of EPAC and PKA within the overall cAMP signaling in various model systems are critical for further elucidating the mechanism of cAMP signaling. To date no EPAC-specific antagonists and agonist, as well as isoform-specific agonists have been reported, and developing EPAC-specific pharmacological probes to determine the physiological functions that EPAC play in the overall cAMP-mediated signaling remains a major challenge within the research field. Furthermore, identified regulators of EPAC may lead to new mechanism-based therapeutic strategies specifically targeting the EPAC / cAMP-signaling components as EPAC has been implicated to play important roles in major human pathological conditions such as diabetes, heart disease, and cancer.
This qHTS will be used to screen the Molecular Libraries Small Molecule Repository (MLSMR) as a concentration-titration series using the NCGC unique quantitative screening (qHTS) platform to find activators for EPAC2. In addition, this assay will also be used as a counterscreen for the EPAC1 qHTS. This fluorescent based assay is developed and validated for EPAC2 that measures exchange using EPAC effector Rap1 complex with BODIPY-GDP, a GDP analog with a tethered fluorophores. Activators are identified by monitoring the change in fluorescence signal as the exchanged free BODIPY-GDP has a reduced fluorescence compared to Rap1-bound BODIPY-GDP. […] in signal (activation) is the desired outcome for the EPAC2 agonist while no activity in this assay is desired for the EPAC1 agonist counterscreen.
[1] de Rooij, J., Zwartkruis, F. J., Verheijen, M. H., Cool, R. H., Nijman, S. M., Wittinghofer, A., and Bos, J.L. (1998) Nature 396, 474-477
[2] Kawasaki, H., Springett, G. M., Mochizuki, N., Toki, S., Nakaya, M., Matsuda, M., Housman, D. E., and Graybiel, A. M. (1998) Science 282, 2275-2279
NIH Chemical Genomics Center [NCGC]
NIH Molecular Libraries Probe Centers Network [MLPCN]
Assay Submitter (PI): Xiaodong Cheng, The University of Texas, Medical Branch
Briefly, three uL of reagents (100 nM EPAC2, 250 nM RAP1B-BODIPY-GDP, 50 uM GDP) were dispensed into a 1536-well Greiner black solid-bottom medium binding assay plate. Controls and test compounds (23 nL) were transferred to the plate via a Kalypsys pin tool equipped with a 1536-pin array. The plates were centrifuged at 1,000 rpm for 15 seconds followed by 5 minute incubation at room temperature. The assay plates were read at 5 minute intervals for 30 minutes in the ViewLux plate reader using 480nm excitation and 540nm emission filters. The results were normalized to the agonist positive control of 6.5 mM cAMP.
In general terms: Quantitative high-throughput screening tests each substance at several concentrations.
For the compound `CCCCCC(=O)N1CCN(S(=O)(=O)c2ccc3c(c2)OCCCO3)CC1`, the Potency entry was “inactive”.

For `COc1ccc(NS(=O)(=O)c2cc(NC(=O)CC(=O)c3ccc([N+](=O)[O-])cc3)ccc2C)cc1`, the Potency entry was “inactive”.

As for `Nc1ccccc1/C=N\N=C/c1ccccc1N`, the Potency entry is “inactive”.

On to `COc1ccc(-c2ocnc2C(=O)Nc2ccc3c(c2)CCC3)cc1`, for which the Potency result was “inactive”.

Turning to `CC1=C(C(=O)N(C(C)C)C(C)C)CC(CC(=O)NCC2CCCCC2)C(=O)N1Cc1ccccc1` (stereo not given), the Potency entry is “inactive”.

In the case of `CC(=O)c1nc(N2C(=O)C3CC=C(C)CC3C2=O)sc1C` (stereo not given), the Potency entry was “inactive”.

Regarding `Cc1cc(Cl)c2oc(C(=O)N3CCC(O)(c4ccccc4)CC3)c(C)c2c1`, the Potency entry is “inactive”.

`O=C1/C(=C/c2coc3ccc(O)cc3c2=O)SC(=S)N1c1ccccc1`: the Potency result is “inactive”.

Regarding `COc1cccc(N(CC(=O)NC2CCCC2)C(=O)CCCC(=O)Nc2ccccn2)c1`, the Potency entry is “inactive”.

In the case of `Cc1ccc(CNC(=O)c2ccc3c(c2)S(=O)(=O)c2ccccc2C3=O)cc1`, the Potency result is “inactive”.

In the case of `CCc1nccn1CCC(=O)N1CCCC(N2CCN(c3ccccc3F)CC2)C1` (stereo not given), the Potency entry was “inactive”.

`O=C(Nc1ccc2c(c1)C(=O)OC2)Nc1cccc2ccccc12`: the Potency entry is “inactive”.

On to `Nc1ccc2nn(-c3ccc(Cl)cc3)nc2c1`, for which the Potency result was “inactive”.

Regarding `Cc1ccc(CNC(=O)C2CCN(S(=O)(=O)c3ccc4nc5c(c(C(=O)O)c4c3)CC(C)CC5)CC2)cc1` (stereo not given), the Potency entry was “inactive”.

Take `CC(C)(C)[C@H]1C=C(C(=O)NCc2ccccc2)O[C@@H](OCc2ccc(CO)cc2)C1`: the Potency result is “inactive”.

As to `COCC1CCN(C(=O)C2CCC(=O)N(CC3CCCCC3)C2)CC1` (stereo not given), the Potency result is “inactive”.

`Cn1ccs/c1=N\S(=O)(=O)c1ccc(C(C)(C)C)cc1`: the Potency entry is “inactive”.

As to `C=C1C(=O)OC2C1CCC(C)=CCCC1(C)OC21` (stereo not given), the Potency result is “inactive”.

With `COc1ccc(NC(=O)CCCOc2ccc(C(C)=O)cc2)cc1S(=O)(=O)N1CCCCC1`, the Potency result was “inactive”.

Regarding `CCCCCCc1cc2cc(-c3nnc(-c4ccccc4)o3)c(=O)oc2cc1O`, the Potency was 44.7 µM (active).

Turning to `COc1cc(C(=O)NCC(=O)NCCSc2ccc(Br)cc2)cc(OC)c1OC`, the Potency result was “inactive”.

Consider `CC(C)N1C(=S)SC(C)(C)C1n1oc(=O)n(-c2ccc(Cl)c(Cl)c2)c1=O` (stereo not given), for which the Potency entry is “inactive”.

As for `O=C(C1CCC1)N1CCN(S(=O)(=O)c2ccc([N+](=O)[O-])cc2)CC1`, the Potency result is “inactive”.

In the case of `CCOc1ccccc1Nc1nnc(SCC(=O)NCC2CCCO2)s1` (stereo not given), the Potency result is “inactive”.

In the case of `CC(C)(C)OC(=O)NC(Cc1ccccc1)C(=O)NC(CSC1CCCCO1)C(=O)NN` (stereo not given), the Potency entry is “inactive”.

As to `COc1cccc(N=c2oc3c(C)ncc(CO)c3cc2C(N)=O)c1`, the Potency result is “inactive”.

In the case of `COc1ccc2c(CC(=O)OCC(=O)NC(N)=O)coc2c1`, the Potency entry was “inactive”.

In the case of `CN(CCc1ccccn1)C(=O)c1ccc(OC2CCN(CCc3ccccc3)CC2)cc1`, the Potency entry was “inactive”.

In the case of `COc1ccc(OCC(=O)OCC(=O)Nc2ccc(S(=O)(=O)N3CCCCC3)cc2)cc1`, the Potency result is “inactive”.

Consider `COc1ccc(S(=O)(=O)NC(CC(=O)NCc2ccccc2OC)c2ccco2)cc1` (stereo not given), for which the Potency entry was “inactive”.

On to `CCCN(CC(=O)Nc1ccc(C(N)=O)cc1)CC(=O)Nc1ccccc1C`, for which the Potency result was “inactive”.

With `COc1ccc(-c2onc3ccc(C(C)=O)cc23)cc1`, the Potency was 50.1 µM (active).

Regarding `COc1ccccc1CNC(=O)CN1CCC(n2cnc3cc(F)ccc32)CC1`, the Potency result is “inactive”.

With `Oc1ccc2ccc3cccc[n+]3c2c1`, the Potency is 100 µM (active).

`CCC1C(C#N)=C(SC)NC2=C1C(=O)CC(C)(C)C2` (stereo not given): the Potency entry is “inactive”.

With `Cc1cc(C)c(S(=O)(=O)N2C=CC(C(F)(F)F)=NCC2)c(C)c1`, the Potency result was “inactive”.

On to `CCN(CC)C(=O)CSC(Nc1cccc(F)c1)=C(C#N)C#N`, for which the Potency result was “inactive”.

Regarding `N#CCCn1cnc2ccccc21`, the Potency entry was “inactive”.

On to `Cc1ccc(S(=O)(=O)N2[C@@H](Cc3ccccc3)CO[C@H]2CC(=O)OCc2ccccc2)cc1`, for which the Potency entry was “inactive”.

For the compound `CCOC(=O)N1CCC(C(N)=O)CC1`, the Potency entry was “inactive”.

As to `COc1ccc(NC(=O)C(=O)NCC(c2ccco2)N2CCc3ccccc3C2)cc1` (stereo not given), the Potency entry is “inactive”.

For the compound `O=C(CNC(=O)c1ccccc1F)OCC(=O)c1c[nH]c2ccccc12`, the Potency result was “inactive”.

Consider `Cn1c(=O)c2c(nc(N3CCCCCC3)n2CC(O)COc2ccc(Cl)cc2)n(C)c1=O` (stereo not given), for which the Potency result was “inactive”.

Regarding `COC(=O)[C@]12CCCCC=C1N(Cc1ccco1)C(=O)[C@H](CC(=O)NCCCCc1ccccc1)C2`, the Potency result is “inactive”.

Consider `CCCCn1c(N)c(N(CCC(C)C)C(=O)c2ccc(COc3ccccc3)o2)c(=O)[nH]c1=O`, for which the Potency entry is “inactive”.

On to `CSc1cc(C)[nH]c(=O)n1`, for which the Potency result is “inactive”.

As for `CN(C)C(=O)c1nc2ccc(Cl)cn2c1CNCc1cccc(OC(F)(F)F)c1`, the Potency entry was “inactive”.

Regarding `CC(=O)Oc1ccc(-c2cccc(C(=O)N3CCCCC3)c2)cc1`, the Potency entry is “inactive”.

For `CN(Cc1nc2ccccc2c(=O)[nH]1)Cc1cc(=O)oc2ccc3ccccc3c12`, the Potency entry was “inactive”.

In the case of `Cc1cccc(OCc2nnc(SCc3nc4cc(C(F)(F)F)ccc4c(=O)[nH]3)o2)c1`, the Potency result was “inactive”.

For `COc1ccc(-c2nnc(SCC(=O)Nc3cccnc3Cl)n2C)cc1`, the Potency result was “inactive”.

As to `Cc1ccc(C2(C(F)(F)F)N=C3Sc4cc(C)cc(C)c4N3C(=O)N2)cc1` (stereo not given), the Potency entry was “inactive”.

As for `O=[N+]([O-])c1ccc(CN2CC(N3CCC(c4ccccc4)CC3)CS2(=O)=O)cc1` (stereo not given), the Potency result is “inactive”.

`COC(=O)c1sc(N2CCN(Cc3ccccc3)CC2)nc1N`: the Potency entry is “inactive”.

Take `CC(C)CNC(=O)/C=C/C(=O)O`: the Potency entry is “inactive”.

On to `CCCOc1ccc(Cc2c(Cl)nc(SC)nc2NC)cc1`, for which the Potency result was “inactive”.

With `O=C(O)C1OC(C(=O)O)C2C1C(F)(F)C2(F)F` (stereo not given), the Potency entry was “inactive”.

Take `COCc1[nH][nH]c(=O)c1C=Nc1ccc(F)cc1F`: the Potency entry was “inactive”.

For the compound `CCNC(=O)N1CCN(S(=O)(=O)c2ccc3c(c2)OCCCO3)CC1`, the Potency entry is “inactive”.

Regarding `O=C(Nc1ccc(Br)cn1)C1CCN(S(=O)(=O)c2cccs2)CC1`, the Potency result was “inactive”.

Consider `N#CCCN1CCN(S(=O)(=O)c2ccc(S(=O)(=O)NC3CC3)cc2)CC1`, for which the Potency entry is “inactive”.

As to `COc1ccc(S(=O)(=O)N2CCCC(C(=O)Nc3ccc(NC(=O)c4ccccn4)cc3)C2)cc1` (stereo not given), the Potency entry is “inactive”.

Regarding `Cc1ccc(N=C2SCCCN2C(=O)c2cccc(N3C(=O)CCC3=O)c2)cc1Cl`, the Potency result was “inactive”.

Regarding `Cc1cc2c(cc1C)NC(c1ccccn1)C1=C(CC(C)(C)CC1=O)N2` (stereo not given), the activation is 0% [at 15.6 µM, 100% = 6.5 mM cAMP response].

Turning to `COc1cc(C)c(Cl)cc1S(=O)(=O)n1ccnc1`, the Potency entry is “inactive”.
